± gives the standard deviation.

Holding throughout (experiment): peptide microarray binding signal (635 nm), min-max normalized on array (fraction of array maximum); higher = stronger binding
Assay [1] concerns the target T1, HaloTag-ATRX ADD domain (163-292).
T1 chain: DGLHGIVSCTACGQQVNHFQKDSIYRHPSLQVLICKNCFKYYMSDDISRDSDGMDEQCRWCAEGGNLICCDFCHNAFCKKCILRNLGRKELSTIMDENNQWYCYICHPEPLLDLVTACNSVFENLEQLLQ
The method, boiled down:
(§1)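 Arrays carried histone 13-mer peptide–cellulose conjugates printed in triplicate on nitrocellulose alongside a Cy3 tracer. After overnight blocking at 4°C, they were incubated for 1 h at 4°C with biotin-labelled HaloTag reader fusions (10 nM to 1 μM) plus streptavidin-Alexa Fluor 647, or with rabbit histone antibodies (1:10,000 to 1:2,000) plus anti-rabbit Alexa 647. Scanning on an Axon GenePix 4000B used 635 nm for signal and 532 nm for misprints. The binding signal reported is each triplicate's mean spot intensity after per-library min-max scaling.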

Assay [2] concerns the target HaloTag-ING2 PHD (mouse Ing2 200-280). The procedure, abridged: as §1
Assay [3] has as its target anti-H3K4me3 antibody ab8580. The method, boiled down: as §1
In assay [4] the target is anti-H3K9me3 antibody ab8898. The procedure, abridged: as §1
The mark [5] stands for this setting: peptide region: H3 20-32, peptide modifications: H3K23ac H3K27me2, binder concentration: 1:2,000 dilution.
[6] abbreviates: peptide region: H3 20-32, peptide modifications: H3K23ac H3K27me2, binder concentration: 1:10,000 dilution.
[7] abbreviates: peptide region: H3 20-32, peptide modifications: H3K23me1 H3K27me1, binder concentration: 1:2,000 dilution.
Where [8] appears, read: peptide region: H3 20-32, peptide modifications: H3K23me1 H3K27me1, binder concentration: 1:10,000 dilution.
The mark [9] stands for this setting: peptide region: H3 11-23, peptide modifications: H3R17me2s H3K18me3, binder concentration: 1:2,000 dilution.
The mark [10] stands for this setting: peptide region: H3 11-23, peptide modifications: H3R17me2s H3K18me3, binder concentration: 1:10,000 dilution.
Where [11] appears, read: peptide region: H3 11-23, peptide modifications: H3R17me2s, binder concentration: 1:2,000 dilution.
Setting [12] is: peptide region: H3 11-23, peptide modifications: H3R17me2s, binder concentration: 1:10,000 dilution.
[13] abbreviates: peptide region: H3 11-23, peptide modifications: H3R17me2a H3K18me2, binder concentration: 1:2,000 dilution.
Setting [14] is: peptide region: H3 11-23, peptide modifications: H3R17me2a H3K18me2, binder concentration: 1:10,000 dilution.

With LATKAARKSAPAT [H3 20-32 L A T Kac A A R Kme2 S A P A T], the “peptide microarray binding signal” value in assay [1] (peptide region: H3 20-32, peptide modifications: H3K23ac H3K27me2, binder concentration: 50 nM) was found to be 0.00426 ± 0.0002; in assay [1] (peptide region: H3 20-32, peptide modifications: H3K23ac H3K27me2, binder concentration: 500 nM), 0.00929 ± 0.0011; in assay [2] (peptide region: H3 20-32, peptide modifications: H3K23ac H3K27me2, binder concentration: 10 nM), 0.0152 ± 0.0015; in assay [2] (peptide region: H3 20-32, peptide modifications: H3K23ac H3K27me2, binder concentration: 100 nM), 0.0206 ± 0.00053; in assay [3] (setting [5]), 0.00765 ± 0.0019; in assay [3] (setting [6]), 0.00719 ± 0.00029. Also, the “peptide microarray binding signal” value in assay [4] (setting [5]) worked out at 0.00344 ± 0.001; in assay [4] (setting [6]), 0.00329 ± 0.00032.
With LATKAARKSAPAT [H3 20-32 L A T Kme A A R Kme S A P A T], the “peptide microarray binding signal” value worked out at 0.00404 ± 0.00027 in assay [1] (peptide region: H3 20-32, peptide modifications: H3K23me1 H3K27me1, binder concentration: 50 nM); 0.00976 ± 0.00044 in assay [1] (peptide region: H3 20-32, peptide modifications: H3K23me1 H3K27me1, binder concentration: 500 nM); 0.015 ± 0.00066 in assay [2] (peptide region: H3 20-32, peptide modifications: H3K23me1 H3K27me1, binder concentration: 10 nM); 0.0215 ± 0.0021 in assay [2] (peptide region: H3 20-32, peptide modifications: H3K23me1 H3K27me1, binder concentration: 100 nM); 0.0102 ± 0.0036 in assay [3] (setting [7]); 0.01 ± 0.00092 in assay [3] (setting [8]). Besides, the “peptide microarray binding signal” value in assay [4] (setting [7]) worked out at 0.00488 ± 0.00067; in assay [4] (setting [8]), 0.0045 ± 0.00019.
As to TGGKAPRKQLATK [H3 11-23 T G G K A P Rme2s Kme3 Q L A T K], the “peptide microarray binding signal” value turned out to be 0.00476 ± 0.00011 in assay [1] (peptide region: H3 11-23, peptide modifications: H3R17me2s H3K18me3, binder concentration: 50 nM); 0.00814 ± 0.00026 in assay [1] (peptide region: H3 11-23, peptide modifications: H3R17me2s H3K18me3, binder concentration: 500 nM); 0.0107 ± 0.0017 in assay [2] (peptide region: H3 11-23, peptide modifications: H3R17me2s H3K18me3, binder concentration: 10 nM); 0.0204 ± 0.0049 in assay [2] (peptide region: H3 11-23, peptide modifications: H3R17me2s H3K18me3, binder concentration: 100 nM); 0.0681 ± 0.028 in assay [3] (setting [9]); 0.0469 ± 0.0085 in assay [3] (setting [10]). Also, the “peptide microarray binding signal” value was 0.0662 ± 0.01 in assay [4] (setting [9]) and 0.0267 ± 0.0059 in assay [4] (setting [10]).
Turning to TGGKAPRKQLATK [H3 11-23 T G G K A P Rme2s K Q L A T K], the “peptide microarray binding signal” value in assay [1] (peptide region: H3 11-23, peptide modifications: H3R17me2s, binder concentration: 50 nM) was found to be 0.00332 ± 8.4e-05; in assay [1] (peptide region: H3 11-23, peptide modifications: H3R17me2s, binder concentration: 500 nM) it was 0.00543 ± 0.00073; in assay [2] (peptide region: H3 11-23, peptide modifications: H3R17me2s, binder concentration: 10 nM) it was 0.003163 ± 1.7e-05; in assay [2] (peptide region: H3 11-23, peptide modifications: H3R17me2s, binder concentration: 100 nM), 0.00411 ± 0.00034; in assay [3] (setting [11]), 0.001 ± 5.2e-05; in assay [3] (setting [12]), 0.00108. The “peptide microarray binding signal” value came to 0.00128 ± 0.00017 in assay [4] (setting [11]) and 0.0011 ± 4e-05 in assay [4] (setting [12]).
As to TGGKAPRKQLATK [H3 11-23 T G G K A P Rme2a Kme2 Q L A T K], the “peptide microarray binding signal” value was found to be 0.00937 ± 0.0035 in assay [1] (peptide region: H3 11-23, peptide modifications: H3R17me2a H3K18me2, binder concentration: 50 nM); 0.011 ± 0.00034 in assay [1] (peptide region: H3 11-23, peptide modifications: H3R17me2a H3K18me2, binder concentration: 500 nM); 0.0112 ± 0.0018 in assay [2] (peptide region: H3 11-23, peptide modifications: H3R17me2a H3K18me2, binder concentration: 10 nM); 0.0143 ± 0.00077 in assay [2] (peptide region: H3 11-23, peptide modifications: H3R17me2a H3K18me2, binder concentration: 100 nM); 0.00423 ± 0.00094 in assay [3] (setting [13]); 0.0032 ± 0.00019 in assay [3] (setting [14]). In addition, the figures for the “peptide microarray binding signal” value in assay [4] (setting [13]) and in assay [4] (setting [14]) were 0.00186 ± 6.1e-05 and 0.001787 ± 1.7e-05, respectively.

The values are drawn from the supplement of paper PMC4022240.
